This is a sample that favours compounds with a hit; in the whole collection about 17% have one here.
TDP1 cell CPT = DT40-hTDP1 cell growth loss with CPT; Potency, µM (highest dose often 46.2 µM), for inactives: at the top dose activity change, negative = growth inhibition, most hits filed as inhibitors; actives 12% (n = 420,000); chicken DT40 Tdp1-/-;hTDP1 cells + 20 nM CPT, ATP luminescence, 48 h; also: % is scaled to controls: 0 for no effect and ±100 for the full control effect; nearly all actives have a fitted effect of over 55% in size
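Chicken DT40 Tdp1-/- cells stably complemented with human TDP1 were seeded at 400 cells/well in medium containing 20 nM camptothecin, exposed to pin-transferred compounds, and grown at 37 °C for at least 48 hr. Viability was read as ATP luminescence.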
TDP1 inh = inhibitors of human tyrosyl-DNA phosphodiesterase TDP1; Q9NUW8; recombinant TDP1, AlphaScreen DNA substrate cleavage; Potency, µM (doses to about 130 µM), without a hit: at the top dose activity change, negative = inhibition, actives largely listed as inhibitors; actives 0.28% (n = 350,000); AID 485290; also: % is scaled to controls: 0 for no effect and ±100 for the full control effect; nearly all actives have a fitted effect of over 40% in size
Target sequence (Q9NUW8 whole entry, looked up): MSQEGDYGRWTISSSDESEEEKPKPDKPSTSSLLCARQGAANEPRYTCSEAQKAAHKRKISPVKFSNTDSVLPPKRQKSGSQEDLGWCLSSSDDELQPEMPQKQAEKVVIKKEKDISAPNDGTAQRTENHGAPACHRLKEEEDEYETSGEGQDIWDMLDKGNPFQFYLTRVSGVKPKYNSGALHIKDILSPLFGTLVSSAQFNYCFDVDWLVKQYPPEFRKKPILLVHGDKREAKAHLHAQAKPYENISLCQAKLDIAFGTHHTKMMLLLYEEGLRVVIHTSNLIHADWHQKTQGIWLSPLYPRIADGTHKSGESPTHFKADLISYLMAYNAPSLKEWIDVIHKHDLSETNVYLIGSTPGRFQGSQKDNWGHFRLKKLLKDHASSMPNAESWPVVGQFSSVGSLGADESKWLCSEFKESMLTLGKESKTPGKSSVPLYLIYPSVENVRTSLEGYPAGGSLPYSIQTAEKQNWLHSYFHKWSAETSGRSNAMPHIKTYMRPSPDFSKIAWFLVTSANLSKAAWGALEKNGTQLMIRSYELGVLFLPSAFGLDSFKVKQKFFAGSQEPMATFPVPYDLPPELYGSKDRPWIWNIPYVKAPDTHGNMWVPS
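Here, a 5' biotin and 3' phosphotyrosine-FITC DNA oligonucleotide reports Tdp1 activity: intact substrate bridges AlphaScreen beads, while cleavage leaves a 3' phosphate and drops signal. All incubations at room temperature.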
DT40 TDP1 no CPT = qHTS for Inhibitors of human tyrosyl-DNA phosphodiesterase 1 (TDP1): qHTS in cells in absence of CPT. actives 15% (n = 420,000). DT40 Tdp1-/- hTDP1 cells, no CPT, ATP luminescence, 48 h. AID 686978, 2013. Potency, µM (series often up to 46.2 µM), without a hit: at the highest dose activity change, negative = growth inhibition, usual class: inhibitors; also: % is scaled to controls: 0 for no effect and ±100 for the full control effect; nearly all actives have a fitted effect of over 55% in size
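Stably hTDP1-transfected Tdp1-null chicken DT40 cells were treated with library compounds minus camptothecin and grown for at least 48 hr at 37 °C, after which cellular ATP was quantified by luminescence.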
ClpP mod = qHTS Assay for Activators of ClpP | ATP-dependent Clp protease proteolytic subunit (Bacillus subtilis (strain 168)), P80244 | purified B. subtilis ClpP, FRET peptide cleavage, 20 min | Potency, µM (highest dose often 57.5 µM), without a hit: top-dose activity change, negative = active | actives 1.9% (n = 340,000); active = well fitted falling curve with a large enough effect; inconclusive = small, poorly fitted or top-dose-only effect; inactive = no such curve, though single readings can be large or run the other way; also: the source files actives as falling curves though it sought activators and does not explain the sign; nearly all actives have a fitted effect of over 65% in size
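ClpP 10 microg/mL final, pH 8 Tris/KCl buffer with BSA, glycerol, Tween-20; compound pinned in; FRET-FV substrate; RT 20 min; Ex320/Em430; ΔFRET vs ADEP 5.8 microM, DMSO, no enzyme.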
Active calls of the source: *; ? = inconclusive; / = no result given; [ ] = another dose, or the depositor's remark. Unless noted, calls follow the shape of the dose curve; as a rule, active = well fitted curve in the direction sought with a large enough effect; inconclusive = small, poorly fitted or top-dose-only effect, or another doubt; inactive = no such curve, though single readings can be large; an effect the other way counts as inactive or inconclusive. Potency is read from the fitted curve at half-maximal effect.

SMILES	TDP1 cell CPT	TDP1 inh	DT40 TDP1 no CPT	ClpP mod
Cc1noc(C)c1CCC(=O)N1CCOc2ccc(CN3CCN(c4ccccn4)CC3)cc2C1	-2%[9.04 µM]	/	?	/
CCCCOc1ccc(C(=O)N2CCN(c3ccc(N4CCOCC4)nn3)CC2)cc1	23µM*	10%	?	/
CCCOc1ccc(OC(=O)c2cn(-c3ccc(OC)cc3)c(=O)c3ccccc23)cc1	?	2%	16µM*	-18%
CCCCCc1nnc(NC(=O)Cn2cnc3ccccc3c2=O)s1	-14%	-5%	-25%	0%
CC(C)(C)OC(=O)N1CCC(c2c(C(=O)NCc3cccs3)cnn2-c2cccc(F)c2)CC1	?	2%	16µM*	3%
COc1cc2nc(C3CCC3)nc(N3CCN(c4ccccc4OC)CC3)c2cc1OC	16µM*	8%	16µM*	-3%
Cc1ccc(C(=O)CCNc2cccc(Br)c2)o1	21µM*	8%	18µM*	-1%
COC(=O)N1C(C2CC2)=Cc2ccccc2C1CC(C)=O (centres undefined)	/	5%	/	/
COc1ccc(CCNCC(=O)Nc2ccc(C)c(Br)c2)cc1OC	9.2µM*	/	?	/
CC(C)(C#N)NC(=O)C1CCCN1S(=O)(=O)c1ccc2ccccc2c1 (centres undefined)	23µM*	-14%	?	0%
COc1cc(NC(=O)c2ccccc2)c(OC)cc1NC(=O)CN1C(=O)NC2(CCCCC2C)C1=O (centres undefined)	-31%	2%	-29%	1%
CN(C)S(=O)(=O)c1cccc(NC(=O)COC(=O)/C=C/c2ccc(Br)o2)c1	-19%	/	13%	-4%
CCOc1cc(C)c(S(=O)(=O)Nc2ccc3cn[nH]c3c2)cc1C	18µM*	4%	10µM*	-3%
Cc1[nH]ccc(=O)c1Cc1c(Cl)cccc1Cl	26%	/	2%	/
CN1CCC(N(C)CC(C)(C)NS(=O)(=O)c2ccccc2)CC1	8%	/	21%	1%
Cc1ccc(CNCc2cc3c(C(C)(C)C)nn(-c4ccccc4)c3[nH]c2=O)cc1	?	3%	25µM*	1%
COc1ccc(-c2nn3c(C4CCCCC4)nnc3s2)cc1OC	15µM*	4%	?	?
CC1Cc2ccccc2N1C(=O)COC(=O)c1c2c(nc3ccccc13)CCCCC2 (centres undefined)	8.2µM*	3%	12µM*	-4%
O=C(COc1ccccc1)Nc1ccc2nc(SCC(=O)N3CCCC3)sc2c1	?	1%	23µM*	-2%
Cc1cc(O)c(C(C[N+](=O)[O-])c2ccc(Cl)cc2)c(=O)o1 (centres undefined)	?	5%	-39%	1%
Nn1cnc2scc(-c3cccs3)c2c1=O	-3%	-5%	-19%	/
Cc1c(Cl)cccc1NC(=O)C(C)n1nc(C)c2c(C)n(-c3ccccc3)nc2c1=O (centres undefined)	-25%	8%	-28%	2%
COc1cccc(/C=C/C(=O)OCC(=O)NC2CCCCCC2)c1	-16%	/	-1%	4%
COc1ccc2c(c1)C(=O)[C@H](OC(=O)Nc1ccc(OC(F)F)cc1)[C@@H](c1ccc(OC)c(Br)c1)O2	/	17%	/	/
CCc1ccc(-n2nc(CO)c(C(=O)NCc3ccccn3)n2)cc1	?	0%	?	14µM*
SMILES	TDP1 cell CPT	TDP1 inh	DT40 TDP1 no CPT	ClpP mod
CCCCC(Sc1nc2cc3c(cc2c(=O)n1CCCC(=O)NCc1ccc(OC)cc1)OCO3)C(=O)OCC (centres undefined)	4.6µM*	4%	4.6µM*	-6%
COc1cccc(C(c2nnnn2C2CCCC2)N2CCN(C/C=C/c3ccccc3)CC2)c1OC (centres undefined)	?	/	?	0%
Cn1cc(-c2coc3c(C(=O)NCc4cccc(Cl)c4)cccc23)cn1	?	/	5.8µM*	-17%
CC(=O)N=c1scc(-c2ccccc2)n1-c1cccc(O)c1	?	-15%	16µM*	/
COc1ccc(-c2nnc3ccc(SC(C(C)=O)C(C)=O)nn23)cc1OC	18µM*	0%	?	2%
Cc1cc(C)c(S(=O)(=O)N2CCN(S(=O)(=O)N3CCOCC3)CC2)c(C)c1	5%	0%	-25%	-2%
O=C(Cn1cc([N+](=O)[O-])cn1)NCc1cc2ccccc2[nH]1	-6%	5%	-6%	-5%
O=Cc1ccc(/C=C2\C=Cc3ccccc32)cc1	5.6µM*	/	6.3µM*	15%
CC(=O)Nc1cccc(-c2ccnc3c2CC(C)(C(=O)NCCC(F)(F)F)O3)c1 (centres undefined)	3.7µM*	/	4.1µM*	?
CC(=O)Nc1ccc(Sc2ncccc2C(=O)Nc2ccc(OC(F)(F)F)cc2)cn1	6.5µM*	5%	5.2µM*	1%
Cc1ccc(-n2c(=O)c3sccc3n(CC(=O)NCc3ccco3)c2=O)cc1	-26%	3%	-2%	-2%
COc1ccc(-c2cnc3c(NC=O)cc(-c4cccc(NS(C)(=O)=O)c4)cn23)cc1OC	4.6µM*	/	3.7µM*	?
O=C(CCCCn1c(=O)c2ccccc2n(Cc2ccccc2Cl)c1=O)NCc1ccc2c(c1)OCO2	?	3%	?	-6%
O=C(CNc1cccc([N+](=O)[O-])c1)NCCCc1ccccc1	-3%	0%	?	/
CCC1CCc2nc3sc(C(=O)Nc4ccc(F)c(F)c4)c(N)c3cc2C1 (centres undefined)	-19%	/	-20%	18%
O=C(CNc1cccc(S(=O)(=O)N2CCOCC2)c1)Nc1ccccc1F	-9%	3%	7%	-2%
O=C(NCc1ccccc1Cl)c1cnc2sc(N3CCCCC3)nn2c1=O	13µM*	3%	9.2µM*	5%
Cc1ccc(N2CCN(C(=O)C3CCN(S(=O)(=O)c4cccc5nsnc45)CC3)CC2C)cc1 (centres undefined)	?	/	16µM*	/
COc1ccc(C2=NOC(C(=O)N(C)Cc3ccccc3)C2)cc1 (centres undefined)	-21%	1%	-22%	/
Cc1ccc(CNc2c(C)c(C)nc3nncn23)cc1	4.1µM*	2%	1.2µM*	-3%
NC(N)=NCCC[C@H](N)C(=O)NCC(=O)N[C@@H](CC(=O)O)C(=O)O	/	5%	/	/
Cc1c(C(=O)Nc2ccc(Br)cc2F)sc2ncnc(N(C)C3CCCCC3)c12	0%	3%	-4%	-23%
Cc1cc(N2C(=O)C(O)=C(C(=O)c3cc4ccccc4o3)C2c2ccc(OC(C)C)cc2)no1 (centres undefined)	?	5%	16µM*	-2%
Cc1nc2ccc(NC(=O)c3cccs3)cc2c(=O)n1Cc1ccc(Cl)cc1	18µM*	0%	?	-4%
COc1cccc(C(=O)COC(=O)c2cccs2)c1	-2%	0%	-8%	2%

Screening results: PubChem BioAssay, National Center for Advancing Translational Sciences (NCATS)
